Active and inactive are the calls of the source.
Columns and labels:
[1] = E. coli DRC41 culture turbidity changes, primary screen, E. coli filamentation inducer project, strain DRC41, OD650, 48 h (AID 1152);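 note: E. coli MC1000 strain DRC41 lacking acrAB efflux pump and sulA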; details: E. coli DRC41 (acrAB sulA), higher = more signal, called active from +8 up or from −8 down
[2] = small-molecule binders of probe aLefty1, primary screen, biochemical, small-molecule microarray, 635/667 nm fluorescence (AID 1153); details: higher = more signal;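 note: score merges spot fluorescence with signal-to-noise ratio from the scanned slide images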
[3] = PSAC antagonists in infected red cells, primary screen, cell-based, P. falciparum Indochina, OD700, 1 h (AID 1154); details: P. falciparum Indochina infected RBC osmotic lysis, higher = more signal, called active from +8 up or from −8 down
[4] = PSAC antagonists in infected red cells, primary screen, cell-based, P. falciparum Indochina, OD700, 2 h (AID 1155);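 note: lysis reports solute entry through the parasite surface anion channel PSAC; channel blockers reduce lysis of infected cells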; details: P. falciparum Indochina infected erythrocytes, osmotic lysis OD700; higher = more signal, called active from +8 up or from −8 down
[5] = osmotic lysis modulators in infected erythrocytes, primary screen, PSAC antagonist project, cell-based, P. falciparum Indochina, OD700, 3 h (AID 1156); details: higher = more signal, called active from +8 up or from −8 down
[6] = PSAC antagonists in infected red cells, primary screen, cell-based, P. falciparum Indochina, OD700, 18 h (AID 1157); details: P. falciparum Indochina infected erythrocytes, osmotic lysis OD700, 18 h; higher = more signal, called active from +8 up or from −8 down
[7] = modulators of S6 phosphorylation in cells, primary screen, cell-based, A549, cytoblot, luminescence, serum-stimulated (AID 1158); details: A549 phospho-S6 cytoblot, 5 h, higher = more signal;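 note: serum-stimulated A549 lung adenocarcinoma cells; signal is phosphorylated S6 detected by cytoblot immunostaining with HRP secondary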
[8] = biological target: NADPH oxidase 2 (Homo sapiens) (UniProt P04839); assay: NOX2-dependent H2O2 signal modulators, primary screen, NOX inhibitor project, cell-based, HEK293-NOX2, PMA-stimulated, Amplex Red fluorescence (AID 1159); details: 45 min, higher = more signal, called active from +8 up or from −8 down; note: test concentration not given here
Chain of NADPH oxidase 2 (Homo sapiens) (P04839 whole entry, looked up): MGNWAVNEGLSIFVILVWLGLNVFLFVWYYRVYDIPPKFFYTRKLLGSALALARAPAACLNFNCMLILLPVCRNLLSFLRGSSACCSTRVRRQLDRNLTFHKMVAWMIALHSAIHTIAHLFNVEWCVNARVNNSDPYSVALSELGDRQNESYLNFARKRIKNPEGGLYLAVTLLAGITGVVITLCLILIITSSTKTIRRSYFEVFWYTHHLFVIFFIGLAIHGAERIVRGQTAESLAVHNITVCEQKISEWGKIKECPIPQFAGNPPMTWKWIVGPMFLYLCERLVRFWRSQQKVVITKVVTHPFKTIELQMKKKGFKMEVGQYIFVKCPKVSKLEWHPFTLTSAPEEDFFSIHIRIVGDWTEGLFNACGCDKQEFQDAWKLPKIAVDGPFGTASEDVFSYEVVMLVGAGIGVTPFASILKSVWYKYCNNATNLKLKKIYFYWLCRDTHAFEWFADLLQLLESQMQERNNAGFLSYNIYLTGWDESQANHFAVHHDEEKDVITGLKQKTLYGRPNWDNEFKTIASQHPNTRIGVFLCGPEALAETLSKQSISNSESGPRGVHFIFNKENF

[9] = biological target: NADPH oxidase 4 (Homo sapiens) (UniProt Q9NPH5); assay: NOX4-dependent H2O2 signal modulators, primary screen, NOX inhibitor project, cell-based, HEK293-NOX4, tetracycline-induced, Amplex Red fluorescence (AID 1160); details: 45 min, higher = more signal, called active from +8 up or from −8 down
Chain of NADPH oxidase 4 (Homo sapiens) (Q9NPH5 whole entry, looked up): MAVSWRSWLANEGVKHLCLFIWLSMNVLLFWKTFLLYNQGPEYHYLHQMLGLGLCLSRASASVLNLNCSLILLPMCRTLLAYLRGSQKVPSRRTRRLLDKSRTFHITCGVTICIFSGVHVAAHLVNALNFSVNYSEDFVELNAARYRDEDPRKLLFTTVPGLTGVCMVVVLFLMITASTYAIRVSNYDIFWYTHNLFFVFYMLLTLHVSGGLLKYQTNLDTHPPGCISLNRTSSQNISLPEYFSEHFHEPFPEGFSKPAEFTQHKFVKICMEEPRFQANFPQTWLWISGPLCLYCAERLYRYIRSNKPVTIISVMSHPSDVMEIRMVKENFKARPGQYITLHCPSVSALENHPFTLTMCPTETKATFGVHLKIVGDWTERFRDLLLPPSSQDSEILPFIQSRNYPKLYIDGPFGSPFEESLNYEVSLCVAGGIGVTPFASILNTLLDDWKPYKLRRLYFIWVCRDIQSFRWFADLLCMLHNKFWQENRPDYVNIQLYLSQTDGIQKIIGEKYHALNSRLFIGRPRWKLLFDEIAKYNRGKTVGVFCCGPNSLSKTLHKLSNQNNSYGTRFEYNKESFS

[10] = biological target: NADPH oxidase 5 (Homo sapiens) (UniProt Q96PH1); assay: NOX5-dependent H2O2 signal modulators, primary screen, NOX inhibitor project, cell-based, HEK293-NOX5, Amplex Red fluorescence (AID 1161); details: HEK293-NOX5, ionomycin, 45 min, higher = more signal
Chain of NADPH oxidase 5 (Homo sapiens) (Q96PH1 whole entry, looked up): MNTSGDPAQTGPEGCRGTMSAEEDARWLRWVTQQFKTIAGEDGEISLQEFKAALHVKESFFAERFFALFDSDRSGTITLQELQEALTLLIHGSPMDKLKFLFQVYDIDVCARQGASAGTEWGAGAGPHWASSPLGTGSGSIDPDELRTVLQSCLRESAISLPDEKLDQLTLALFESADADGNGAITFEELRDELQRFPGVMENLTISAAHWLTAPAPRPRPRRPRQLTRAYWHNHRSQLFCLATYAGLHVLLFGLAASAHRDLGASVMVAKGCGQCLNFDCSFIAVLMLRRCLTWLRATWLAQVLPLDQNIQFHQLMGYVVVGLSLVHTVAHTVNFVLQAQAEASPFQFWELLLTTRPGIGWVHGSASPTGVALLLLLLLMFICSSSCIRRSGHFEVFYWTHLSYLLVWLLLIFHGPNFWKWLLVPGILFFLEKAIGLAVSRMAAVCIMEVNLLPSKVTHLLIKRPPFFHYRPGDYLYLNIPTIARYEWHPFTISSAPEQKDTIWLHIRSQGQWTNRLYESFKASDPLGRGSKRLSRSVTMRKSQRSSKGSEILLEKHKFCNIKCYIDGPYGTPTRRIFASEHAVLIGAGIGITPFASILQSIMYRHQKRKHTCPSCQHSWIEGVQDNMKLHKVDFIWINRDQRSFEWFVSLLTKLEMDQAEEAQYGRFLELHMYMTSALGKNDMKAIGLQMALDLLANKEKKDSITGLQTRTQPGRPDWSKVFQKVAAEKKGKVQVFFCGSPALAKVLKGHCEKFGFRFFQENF

[11] = A549 cell viability effects, profiling panel, calcein-AM fluorescence, 48 h, basal (AID 1162); details: higher = more signal; note: test concentration not given here
[12] = adipocyte viability effects, profiling panel, cell-based, 3T3-L1 adipocytes, calcein-AM fluorescence, 48 h, basal (AID 1163); details: 3T3-L1 adipocytes viability, higher = more signal; note: test concentration not given here
[13] = HepG2 cell viability effects, profiling panel, calcein-AM fluorescence, 48 h, basal (AID 1164); details: higher = more signal; note: test concentration not given here
[14] = MM1S cell viability effects, profiling panel, calcein-AM fluorescence, 48 h, basal (AID 1165); details: higher = more signal;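 note: viability of MM1S multiple myeloma cells under basal unstimulated conditions; test concentration not given here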
[15] = basal RPMI8226 viability, no added stimulus, profiling panel, cell-based, calcein-AM fluorescence, 48 h, PK04 Diversity Set (AID 1166); details: RPMI8226 myeloma viability, higher = more signal;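 note: cells grown under basal conditions without added stimulus; test concentration not given here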
[16] = basal HepG2 mitochondrial membrane potential changes, profiling panel, cell-based, JC-1 fluorescence, 24 h, 100 nL compound (AID 1167); details: higher = more signal; note: test concentration not given here
[17] = basal 3T3-L1 adipocyte mitochondrial potential changes, profiling panel, cell-based, JC-1 fluorescence, 3T3-L1 adipocytes, 24 h, 100 nL compound (AID 1168); details: JC-1 mitochondrial fluorescence, higher = more signal, called active from +8 up or from −8 down; note: test concentration not given here
[18] = basal RPMI8226 mitochondrial membrane potential changes, profiling panel, cell-based, JC-1 fluorescence, 24 h, 100 nL compound (AID 1169); details: RPMI8226 myeloma, JC-1 mitochondrial potential fluorescence, higher = more signal; note: test concentration not given here
[19] = basal MM1S mitochondrial membrane potential changes, profiling panel, cell-based, JC-1 fluorescence, 24 h, 100 nL compound (AID 1170); details: higher = more signal; note: test concentration not given here
[20] = A549 lung cancer cell viability effects, profiling panel, resazurin fluorescence, 24 h, PK04 Diversity Set (AID 1171); details: higher = more signal, called active from +8 up or from −8 down; note: test concentration not given here

SMILES	z-score [1]	composite z-score [2]	z-score [3]	z-score [4]	z-score [5]	z-score [6]	z-score [7]	z-score [8]	z-score [9]	z-score [10]	z-score [11]	z-score [12]	z-score [13]	z-score [14]	z-score [15]	z-score [16]	z-score [17]	z-score [18]	z-score [19]	z-score [20]
C[C@@H](c1ccccc1)N1C(=O)[C@H]2[C@H]3[C@H](O)[C@H](O)CC(=NNC(=O)OCc4ccccc4)[C@@H]3CC[C@H]2C1=O	0.362 (inactive)	-0.0294	0.0012 (inactive)	0.461 (inactive)	-0.694 (inactive)	0.329 (inactive)	-0.136	-0.065 (inactive)	1.07 (inactive)	-0.0584	-0.18	-0.506	-0.468	0.399	-0.253	-0.604	-0.762 (inactive)	0.102	-0.998	-0.427 (inactive)
COC(=O)[C@H](C)NC(=O)CCC1CC(OC(=O)NCCc2ccc(F)cc2)CC2(CCCC(COC(=O)NCC3CCCCC3)O2)O1 (stereo not given in full)	-0.56 (inactive)	-0.0464	0.731 (inactive)	-0.391 (inactive)	0.701 (inactive)	-0.957 (inactive)	1.77	-0.763 (inactive)	-1.47 (inactive)	-1.68	-0.111	0.851	-1.36	-0.574	-1.85	-0.717	0.497 (inactive)	0.785	-0.771	0.541 (inactive)
O=C1C=C[C@@H](O)[C@@H]2[C@@H]3C(=O)N(Cc4ccccc4)C(=O)[C@@H]3CC[C@@H]12	0.763 (inactive)	-0.0145	0.09 (inactive)	0.201 (inactive)	0.853 (inactive)	-0.0165 (inactive)	0.09	0.808 (inactive)	0.553 (inactive)	0.455	0.698	0.594	1.33	-0.134	-0.73	1.42	-0.125 (inactive)	-0.057	-0.05	-0.754 (inactive)
CO[C@H]1COC(=O)CCC[C@H](C)[C@@H](OC)COC(=O)CC=C[C@@H]1C	0.0226 (inactive)	-0.17	-1.29 (inactive)	-1.22 (inactive)	-0.315 (inactive)	-2.45 (inactive)	-0.279	-0.123 (inactive)	-0.0115 (inactive)	0.344	0.0792	0.751	0.205	0.105	0.471	-0.503	-0.713 (inactive)	-0.483	-0.866	0.0382 (inactive)
CCOC(=O)[C@H](Cc1ccccc1)NC(=O)CCC1CC(OC(=O)NCCc2ccc(F)cc2)CC2(CCCC(COC(=O)NCc3cccc(C(F)(F)F)c3)O2)O1 (stereo not given in full)	0.048 (inactive)	0.0834	-1.14 (inactive)	0.277 (inactive)	-0.017 (inactive)	0.344 (inactive)	-0.354	0.575 (inactive)	0.488 (inactive)	0.837	-0.754	0.15	-0.875	-0.0822	-1.82	0.502	-0.306 (inactive)	0.562	0.464	1.39 (inactive)
O=C1[C@H]2[C@H]3[C@H](O)[C@H](O)CC(=NO[C@@H]4O[C@H](CO)[C@@H](O)[C@H](O)[C@H]4O)[C@@H]3CC[C@H]2C(=O)N1c1cccc(Oc2ccccc2)c1	-0.192 (inactive)	-0.0967	-0.612 (inactive)	-0.0313 (inactive)	0.271 (inactive)	0.0606 (inactive)	-0.263	0.614 (inactive)	1.02 (inactive)	0.544	0.161	-0.45	-0.593	0.365	-0.815	-0.655	-0.349 (inactive)	-0.277	-0.229	0.39 (inactive)
CCc1cc2c(nc1CC)CCN(CCC(C)=NOCC[C@@H]1C=C[C@H](OC(C)=O)[C@@H](COC(C)=O)O1)C2	-0.842 (inactive)	0.245	1.86 (inactive)	0.724 (inactive)	0.77 (inactive)	0.269 (inactive)	-1.04	-0.572 (inactive)	0.615 (inactive)	1.65	0.34	0.63	0.679	-0.47	0.123	1.45	-1.32 (inactive)	0.578	-0.13	0.29 (inactive)
COC(=O)CC=C[C@@H](C)[C@@H](C=NOC[C@@H](C)[C@H](OCc1ccccc1)C(C)C)OC	0.14 (inactive)	-0.29	2.17 (inactive)	0.319 (inactive)	-0.728 (inactive)	-0.0741 (inactive)	0.391	0.64 (inactive)	-0.614 (inactive)	-2.2	-0.37	-0.0404	-0.0472	-0.18	-0.991	0.0695	-1.61 (inactive)	-0.151	-0.93	-0.891 (inactive)

Source: PubChem BioAssay
